Design in all cases: scale not given: direction of the effect not stated beside the values
Assay [1] deals with Protein translocase subunit SecA (Escherichia coli (strain K12)) (UniProt P10408). The assay can be described thus: Assay to Identify E. coli SecA ATPase Inhibitors. Type of assay: functional. As to conditions: 30 µM.
The target in assay [2] is T1, Ubiquitin-activating enzyme e1, putative (Leishmania donovani (strain BPK282A1)) (UniProt E9BSI1).
T1 sequence (whole entry): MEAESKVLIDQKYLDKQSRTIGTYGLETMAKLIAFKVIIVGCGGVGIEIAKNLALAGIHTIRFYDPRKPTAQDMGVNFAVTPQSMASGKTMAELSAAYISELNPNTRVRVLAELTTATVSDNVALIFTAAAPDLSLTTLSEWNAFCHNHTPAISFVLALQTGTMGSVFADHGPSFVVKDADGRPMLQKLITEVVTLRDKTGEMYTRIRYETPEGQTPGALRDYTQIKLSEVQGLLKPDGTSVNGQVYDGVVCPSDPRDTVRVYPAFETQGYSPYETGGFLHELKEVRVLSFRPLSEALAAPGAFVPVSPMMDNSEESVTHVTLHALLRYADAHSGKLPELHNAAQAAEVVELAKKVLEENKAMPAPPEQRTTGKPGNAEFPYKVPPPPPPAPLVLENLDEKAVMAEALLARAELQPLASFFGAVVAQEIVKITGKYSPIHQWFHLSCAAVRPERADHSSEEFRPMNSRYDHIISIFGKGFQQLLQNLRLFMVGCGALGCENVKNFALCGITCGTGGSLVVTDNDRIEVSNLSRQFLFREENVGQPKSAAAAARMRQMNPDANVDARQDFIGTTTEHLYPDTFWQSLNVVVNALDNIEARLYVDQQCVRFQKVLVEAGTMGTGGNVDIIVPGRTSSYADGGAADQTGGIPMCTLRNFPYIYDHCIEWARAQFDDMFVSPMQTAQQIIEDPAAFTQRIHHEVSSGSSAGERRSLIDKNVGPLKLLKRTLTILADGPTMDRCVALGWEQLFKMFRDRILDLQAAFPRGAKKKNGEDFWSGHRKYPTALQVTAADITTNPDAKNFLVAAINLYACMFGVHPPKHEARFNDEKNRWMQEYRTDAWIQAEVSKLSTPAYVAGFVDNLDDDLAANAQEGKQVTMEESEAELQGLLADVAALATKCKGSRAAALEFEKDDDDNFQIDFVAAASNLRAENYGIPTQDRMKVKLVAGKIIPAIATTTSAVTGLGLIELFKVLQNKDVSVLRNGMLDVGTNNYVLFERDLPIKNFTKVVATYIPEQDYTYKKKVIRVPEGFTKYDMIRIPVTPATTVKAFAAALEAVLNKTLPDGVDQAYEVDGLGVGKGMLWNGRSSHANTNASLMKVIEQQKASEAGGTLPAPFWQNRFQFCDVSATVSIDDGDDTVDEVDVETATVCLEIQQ
Description: Leishmania donovani Ubiquitin Activating Enzyme (LdE1). Type of assay: functional. As to conditions: 30 µM.

Assay [3] has as its target AMP-activated protein kinase, AMPK (Homo sapiens) (UniProt P54646+O43741+P54619+Q9UGJ0+Q9Y478+Q13131+Q9UGI9). The assay can be described thus: AMP-dependent Kinase enzyme assay. An in vitro enzyme assay that detects ADP turnover that is directly proportional to AMPK activity. This uses naive AMPK that is activated during the assay with MK-8722. Type of assay: functional. As to conditions: 30 µM.

Assay [4] addresses Sialic acid-binding Ig-like lectin 9 (Homo sapiens) (UniProt Q9Y336). Description: Hs-Siglec9 ALPHAscreen SOP 20170721. As to conditions: 10 µM. On the technique in general: Alpha assays give light when donor and acceptor beads are brought close together.
Assay [5] has as its system Trypanosoma cruzi. Description: Trypanosoma cruzi phosphomannomutase and mannose-1-phosphate guanylyltransferase assay. Type of assay: functional. Particulars: 10 µM.
The target of assay [6] is T2, Arginase-2, mitochondrial (Homo sapiens) (UniProt P78540).
T2 sequence (whole entry): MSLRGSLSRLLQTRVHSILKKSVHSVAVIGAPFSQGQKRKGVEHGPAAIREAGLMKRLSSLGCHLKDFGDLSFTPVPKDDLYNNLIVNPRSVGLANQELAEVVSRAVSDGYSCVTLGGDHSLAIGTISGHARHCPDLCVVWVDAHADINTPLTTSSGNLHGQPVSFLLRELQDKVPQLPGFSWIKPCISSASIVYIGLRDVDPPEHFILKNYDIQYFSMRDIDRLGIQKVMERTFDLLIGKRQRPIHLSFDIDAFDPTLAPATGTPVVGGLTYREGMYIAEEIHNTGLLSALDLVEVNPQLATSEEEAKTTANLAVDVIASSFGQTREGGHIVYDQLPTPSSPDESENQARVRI
The assay can be described thus: in vitro enzyme assay to detect the production of urea directly proportional to the activity of Arginase II. Further: in the data most compounds retested in dose-response had high values. Type of assay: functional. Particulars: 33.3 µM.

Assay [7] concerns the target T3, Proteasome subunit beta (Trypanosoma cruzi) (UniProt O96673).
T3 sequence (whole entry): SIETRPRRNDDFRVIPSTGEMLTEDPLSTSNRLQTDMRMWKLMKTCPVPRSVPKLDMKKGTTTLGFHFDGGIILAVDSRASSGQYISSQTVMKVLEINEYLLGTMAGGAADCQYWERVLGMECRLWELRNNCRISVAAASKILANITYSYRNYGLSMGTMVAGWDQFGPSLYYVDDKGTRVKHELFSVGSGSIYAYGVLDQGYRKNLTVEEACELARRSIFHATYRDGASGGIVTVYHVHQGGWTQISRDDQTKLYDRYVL
The assay can be described thus: Trypanosoma cruzi proteasome chymotrypsin-like activity (TcProtChymo) assay. Further: in the data most compounds retested in dose-response had high values. Type of assay: functional. Particulars: 9.37 µM.

The species entered for assay [8] is Homo sapiens. The assay can be described thus: To identify inhibition of the IFN signalling (Jak-Stat) pathway via expression of an eGFP reporter gene under the control of an IFN-stimulated response element (ISRE) containing MxA promoter. Type of assay: functional. Particulars: 30 µM. In general terms: A reporter such as luciferase makes a cellular process visible.

The target of assay [9] is T4, Tyrosyl-tRNA synthetase, putative (Trypanosoma cruzi (strain CL Brener)) (UniProt Q4DSP6).
T4 sequence (whole entry): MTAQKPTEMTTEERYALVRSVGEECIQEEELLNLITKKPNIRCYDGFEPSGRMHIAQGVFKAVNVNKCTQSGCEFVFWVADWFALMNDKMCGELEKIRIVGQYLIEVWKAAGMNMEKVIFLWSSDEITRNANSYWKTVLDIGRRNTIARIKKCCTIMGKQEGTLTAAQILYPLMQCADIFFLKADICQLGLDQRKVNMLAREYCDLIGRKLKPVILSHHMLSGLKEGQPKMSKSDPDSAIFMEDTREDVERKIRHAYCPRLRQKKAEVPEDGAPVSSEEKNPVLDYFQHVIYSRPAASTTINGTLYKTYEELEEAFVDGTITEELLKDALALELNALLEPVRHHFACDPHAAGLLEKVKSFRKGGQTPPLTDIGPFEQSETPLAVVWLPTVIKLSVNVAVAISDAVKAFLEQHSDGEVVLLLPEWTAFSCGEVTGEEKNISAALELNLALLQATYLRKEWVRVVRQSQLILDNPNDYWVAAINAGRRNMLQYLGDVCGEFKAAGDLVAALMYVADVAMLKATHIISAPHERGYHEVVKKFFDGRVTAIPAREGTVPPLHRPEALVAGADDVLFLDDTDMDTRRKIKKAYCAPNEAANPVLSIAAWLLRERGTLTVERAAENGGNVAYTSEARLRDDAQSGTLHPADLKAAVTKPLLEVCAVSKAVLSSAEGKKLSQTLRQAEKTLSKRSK
Description: Trypanosoma cruzi tyrosyl tRNA synthetase (TcYRS) _High Tyrosine SOP. Further: in the data most compounds retested in dose-response had high values. As to conditions: 30 µM. Type of assay: functional.

In assay [10] the target is T4, Tyrosyl-tRNA synthetase, putative (Trypanosoma cruzi (strain CL Brener)). The assay can be described thus: Trypanosoma cruzi tyrosyl tRNA synthetase (TcYRS) SOP. As to conditions: 30 µM. Type of assay: functional.
Assay [11] deals with Chromo domain-containing protein 1 (Saccharomyces cerevisiae (strain ATCC 204508 / S288c) (Baker's yeast)) (UniProt P32657). Description: ScCHD-1 Enzyme Inhibition Assay. Further: in the data most compounds retested in dose-response had high values. Type of assay: functional. As to conditions: 30 µM.
Chromo domain-containing protein 1 (Saccharomyces cerevisiae (strain ATCC 204508 / S288c) (Baker's yeast)), sequence (P32657 whole entry, the tested form may be a part): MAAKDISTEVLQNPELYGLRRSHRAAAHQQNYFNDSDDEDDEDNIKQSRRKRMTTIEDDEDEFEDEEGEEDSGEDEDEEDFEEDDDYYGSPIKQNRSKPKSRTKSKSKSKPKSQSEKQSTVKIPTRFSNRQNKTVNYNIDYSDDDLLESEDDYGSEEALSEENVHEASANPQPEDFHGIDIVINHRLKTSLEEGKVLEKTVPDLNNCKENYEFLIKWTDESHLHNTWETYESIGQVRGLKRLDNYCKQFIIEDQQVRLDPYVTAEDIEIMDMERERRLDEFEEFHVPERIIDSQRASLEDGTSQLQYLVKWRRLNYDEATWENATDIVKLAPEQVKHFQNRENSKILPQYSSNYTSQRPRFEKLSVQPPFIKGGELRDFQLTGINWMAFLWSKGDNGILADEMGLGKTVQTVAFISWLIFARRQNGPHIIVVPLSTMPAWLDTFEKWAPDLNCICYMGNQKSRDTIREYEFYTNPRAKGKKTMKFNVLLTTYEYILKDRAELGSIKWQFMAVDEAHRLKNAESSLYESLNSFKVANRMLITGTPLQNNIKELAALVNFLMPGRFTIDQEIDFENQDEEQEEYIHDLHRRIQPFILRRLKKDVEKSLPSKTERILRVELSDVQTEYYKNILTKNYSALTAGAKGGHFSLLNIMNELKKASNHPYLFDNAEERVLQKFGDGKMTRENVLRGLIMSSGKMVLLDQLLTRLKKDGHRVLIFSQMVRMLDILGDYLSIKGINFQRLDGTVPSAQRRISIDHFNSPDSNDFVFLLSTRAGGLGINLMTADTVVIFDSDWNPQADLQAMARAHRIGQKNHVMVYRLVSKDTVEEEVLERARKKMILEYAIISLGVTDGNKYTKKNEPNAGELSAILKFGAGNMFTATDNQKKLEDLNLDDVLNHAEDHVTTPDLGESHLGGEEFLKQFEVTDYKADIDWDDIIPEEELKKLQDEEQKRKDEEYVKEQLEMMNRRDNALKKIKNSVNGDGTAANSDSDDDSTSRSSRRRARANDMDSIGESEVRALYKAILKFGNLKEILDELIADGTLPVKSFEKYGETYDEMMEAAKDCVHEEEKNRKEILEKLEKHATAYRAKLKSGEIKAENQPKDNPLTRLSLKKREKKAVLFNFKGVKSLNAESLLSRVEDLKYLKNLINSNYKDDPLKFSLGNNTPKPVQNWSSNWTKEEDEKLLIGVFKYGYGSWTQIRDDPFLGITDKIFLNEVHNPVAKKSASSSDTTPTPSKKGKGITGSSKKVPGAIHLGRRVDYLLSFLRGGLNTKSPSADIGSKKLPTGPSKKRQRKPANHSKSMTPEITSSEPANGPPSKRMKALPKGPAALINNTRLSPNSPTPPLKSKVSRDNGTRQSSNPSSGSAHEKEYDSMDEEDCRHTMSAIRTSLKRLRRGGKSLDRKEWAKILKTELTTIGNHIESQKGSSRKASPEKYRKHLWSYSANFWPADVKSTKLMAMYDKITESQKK

For some of these results: Measured potencies and affinities stand elsewhere.

Sialic acid-binding Ig-like lectin 9 (Homo sapiens), sequence (Q9Y336 whole entry): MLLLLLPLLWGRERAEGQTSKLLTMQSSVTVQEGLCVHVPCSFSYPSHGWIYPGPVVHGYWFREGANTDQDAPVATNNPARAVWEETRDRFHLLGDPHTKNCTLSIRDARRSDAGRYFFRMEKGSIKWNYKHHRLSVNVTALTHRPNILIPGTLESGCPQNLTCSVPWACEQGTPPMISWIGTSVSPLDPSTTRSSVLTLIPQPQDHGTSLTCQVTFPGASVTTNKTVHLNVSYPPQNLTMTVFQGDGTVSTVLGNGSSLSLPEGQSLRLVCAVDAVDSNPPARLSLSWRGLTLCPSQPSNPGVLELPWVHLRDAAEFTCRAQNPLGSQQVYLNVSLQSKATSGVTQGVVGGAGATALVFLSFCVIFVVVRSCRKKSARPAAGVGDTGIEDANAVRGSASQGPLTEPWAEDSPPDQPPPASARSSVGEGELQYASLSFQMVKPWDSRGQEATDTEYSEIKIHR
Protein translocase subunit SecA (Escherichia coli (strain K12)), sequence (P10408 whole entry): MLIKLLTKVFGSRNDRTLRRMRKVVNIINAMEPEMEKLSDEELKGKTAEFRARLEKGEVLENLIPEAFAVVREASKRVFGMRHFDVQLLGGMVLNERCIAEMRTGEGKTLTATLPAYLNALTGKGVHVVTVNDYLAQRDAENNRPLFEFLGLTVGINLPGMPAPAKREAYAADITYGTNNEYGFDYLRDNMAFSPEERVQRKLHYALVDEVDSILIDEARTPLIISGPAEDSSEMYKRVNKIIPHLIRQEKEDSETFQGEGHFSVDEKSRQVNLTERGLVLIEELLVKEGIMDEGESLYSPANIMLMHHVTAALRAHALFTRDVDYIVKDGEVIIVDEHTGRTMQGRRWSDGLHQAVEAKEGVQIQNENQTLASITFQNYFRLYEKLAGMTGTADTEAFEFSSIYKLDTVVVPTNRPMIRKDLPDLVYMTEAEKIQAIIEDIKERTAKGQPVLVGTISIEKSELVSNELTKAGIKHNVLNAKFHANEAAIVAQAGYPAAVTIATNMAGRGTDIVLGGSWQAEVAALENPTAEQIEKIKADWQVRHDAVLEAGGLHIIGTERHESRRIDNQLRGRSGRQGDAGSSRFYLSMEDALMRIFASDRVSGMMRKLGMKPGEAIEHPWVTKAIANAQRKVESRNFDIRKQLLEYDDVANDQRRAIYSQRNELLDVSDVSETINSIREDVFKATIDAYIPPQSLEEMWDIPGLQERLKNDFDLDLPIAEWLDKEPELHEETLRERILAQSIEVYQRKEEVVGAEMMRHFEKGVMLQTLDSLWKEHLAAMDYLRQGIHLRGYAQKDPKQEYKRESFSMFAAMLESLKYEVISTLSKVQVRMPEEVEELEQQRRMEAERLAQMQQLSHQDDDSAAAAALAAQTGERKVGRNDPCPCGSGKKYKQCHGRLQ

With `CCc1n[nH]c(C2CN(C(=O)CCc3cccs3)CCO2)n1` (stereo not drawn), the Percent Effect in assay [1] was -5.44%; in assay [2], 11.4%; in assay [3], -4.01%; in [4] it was -7.1%; in [5], 1.74%; in [6], 0.645%. Moreover, the Percent Effect was 8.23% in assay [7]; 1.68% in [8]; 4.17% in assay [9]; 12.7% in assay [10]; -38.8% in assay [11].

With `Cc1ccsc1C(=O)N1C[C@@H]2CN(Cc3ccoc3)CCO[C@@H]2C1`, the Percent Effect is 1.09% in assay [1]; 18.9% in assay [2]; 1.36% in assay [3]; -11.6% in assay [4]; 5.18% in [5]; 9.87% in [6]. Moreover, the Percent Effect in assay [7] is 12.7%; in [8] it was -6.4%; in [9], 6.49%; in assay [10], 15.4%; in [11], -1.54%.

Take `CC(C(=O)NCc1ccnc(N2CCCC2)c1)n1cncn1` (stereo not drawn): the Percent Effect in assay [1] was -3.9%; in assay [2], 15.8%; in [3], -4.58%; in [4], -5.93%; in assay [5] it was -5.45%; in [6] it was 3.45%. In addition, the Percent Effect was 7.18% in assay [7]; 26.8% in assay [8]; 3.43% in assay [9]; 0% in assay [10]; -11.3% in assay [11].

For the molecule `Cc1nc(CNC(=O)NCCc2ccc(N(C)C)cc2)cs1`, the Percent Effect in [1] is -4.53%; in assay [2], 10.8%; in assay [3] it was 6.12%; in [4], 13.5%; in assay [5] it was 1.23%; in assay [6], -5.61%. Further, the Percent Effect was -1.98% in assay [7]; -15.3% in assay [8]; 9.36% in assay [9]; 18.5% in assay [10]; -10.4% in [11].

Consider `O=C(c1ccoc1)N1CC[C@@H]2[C@H]1CCC(=O)N2c1ccccc1`, for which the Percent Effect in assay [1] was -4.24%; in assay [2], 10.7%; in [3], 10.1%; in assay [4] it was -2.97%; in assay [5], -1.97%; in assay [6] it was -1.63%. Further, the Percent Effect in assay [7] was 5.02%; in assay [8] it was 10.8%; in assay [9], 9.57%; in assay [10], 14.1%; in [11], -0.93%.

As to `COCCC(=O)N1CC2(CCN(Cc3cccc(Cl)c3)CC2)C1`, the Percent Effect in assay [1] is -1.79%; in assay [2] it was 5.33%; in assay [3], 5.28%; in assay [4], 2.57%; in assay [5], -7.09%; in assay [6] it was 3.03%. The Percent Effect is 10.8% in assay [7]; 6% in assay [8]; 4.25% in assay [9]; 11.5% in assay [10]; -4.02% in [11].

Consider `O=C(NCc1cc[nH]n1)N1CCCCC(N2CCCC2)C1` (stereo not drawn), for which the Percent Effect is -3.54% in assay [1]; -10.5% in [2]; -9.14% in assay [3]; 11.7% in [4]; 6.44% in assay [5]; 2.16% in assay [6]. Further, the Percent Effect is 1.27% in [7]; 7.32% in assay [8]; 7.39% in assay [9]; 23.5% in assay [10]; 3.8% in assay [11].

On to `Cc1csc([C@@H]2C[C@@H]3CCN(C(=O)c4cc(C)on4)C[C@H]3O2)n1`, for which the Percent Effect is -3.41% in [1]; 20.8% in [2]; -1.54% in [3]; -4.81% in assay [4]; 4.04% in [5]; 5.81% in assay [6]. Moreover, the Percent Effect was 11.7% in assay [7]; 12.7% in assay [8]; 4.23% in assay [9]; 16.7% in assay [10]; -9.47% in [11].

The record behind these values is ChEMBL document CHEMBL3988442, “University of Dundee, Small-Polar-MMV Screening Library” (2021).
